# In publication PMC11062922 (Nature Chemical Biology, 2023):
# Like-named read-outs stand apart in the source and are kept apart here.
# System: SIK2
# Conditions: read-out: apparent Kd, n = 1
substance,measurement,setting,value
Lestaurtinib,potency estimated from few doses,"compound concentrations:100 nM and 1000 nM (sheet 'Lestaurtinib' of Supplementary Table 1),run:Lestaurtinib_02367_R3,Plate:MR003",0.0515 µM
same,potency estimated from few doses,"compound concentrations:100 nM and 1000 nM (sheet 'Lestaurtinib' of Supplementary Table 1),run:Lestaurtinib_02381_R1,Plate:MR004",0.0564 µM
same,potency estimated from few doses,"compound concentrations:100 nM and 1000 nM (sheet 'Lestaurtinib' of Supplementary Table 1),run:Lestaurtinib_02381_R2,Plate:MR004",0.0624 µM
same,potency estimated from few doses,"compound concentrations:100 nM and 1000 nM (sheet 'Lestaurtinib' of Supplementary Table 1),run:Lestaurtinib_02381_R3,Plate:MR004",0.0301 µM
same,potency estimated from few doses,"compound concentrations:100 nM and 1000 nM (sheet 'Lestaurtinib' of Supplementary Table 1),run:Lestaurtinib_02407_R1,Plate:MR005",0.0507 µM
same,potency estimated from few doses,"compound concentrations:100 nM and 1000 nM (sheet 'Lestaurtinib' of Supplementary Table 1),run:Lestaurtinib_02407_R2,Plate:MR005",0.0525 µM
same,potency estimated from few doses,"compound concentrations:100 nM and 1000 nM (sheet 'Lestaurtinib' of Supplementary Table 1),run:Lestaurtinib_02422_R2,Plate:MR006",0.00974 µM
same,potency estimated from few doses,"compound concentrations:100 nM and 1000 nM (sheet 'Lestaurtinib' of Supplementary Table 1),run:Lestaurtinib_02422_R3,Plate:MR006",0.0526 µM
same,potency estimated from few doses,"compound concentrations:100 nM and 1000 nM (sheet 'Lestaurtinib' of Supplementary Table 1),run:Lestaurtinib_02437_R1,Plate:MR007",0.0506 µM
same,potency estimated from few doses,"compound concentrations:100 nM and 1000 nM (sheet 'Lestaurtinib' of Supplementary Table 1),run:Lestaurtinib_02437_R3,Plate:MR007",0.00745 µM
same,potency estimated from few doses,"compound concentrations:100 nM and 1000 nM (sheet 'Lestaurtinib' of Supplementary Table 1),run:Lestaurtinib_02438_R2,Plate:MR008",0.0414 µM
same,potency estimated from few doses,"compound concentrations:100 nM and 1000 nM (sheet 'Lestaurtinib' of Supplementary Table 1),run:Lestaurtinib_02438_R3,Plate:MR008",0.0347 µM
same,potency estimated from few doses,"compound concentrations:100 nM and 1000 nM (sheet 'Lestaurtinib' of Supplementary Table 1),run:Lestaurtinib_02443_R1,Plate:MR009",0.0493 µM
same,potency estimated from few doses,"compound concentrations:100 nM and 1000 nM (sheet 'Lestaurtinib' of Supplementary Table 1),run:Lestaurtinib_02443_R2,Plate:MR009",0.051 µM
same,potency estimated from few doses,"compound concentrations:100 nM and 1000 nM (sheet 'Lestaurtinib' of Supplementary Table 1),run:Lestaurtinib_02443_R3,Plate:MR009",0.0511 µM
same,potency estimated from few doses,"compound concentrations:100 nM and 1000 nM (sheet 'Lestaurtinib' of Supplementary Table 1),run:Lestaurtinib_02473_R2,Plate:MR010",0.0442 µM
same,potency estimated from few doses,"compound concentrations:100 nM and 1000 nM (sheet 'Lestaurtinib' of Supplementary Table 1),run:Lestaurtinib_02473_R3,Plate:MR010",0.0301 µM
same,potency estimated from few doses,"compound concentrations:100 nM and 1000 nM (sheet 'Lestaurtinib' of Supplementary Table 1),run:Lestaurtinib_02482_R2,Plate:MR011",0.0523 µM
same,potency estimated from few doses,"compound concentrations:100 nM and 1000 nM (sheet 'Lestaurtinib' of Supplementary Table 1),run:Lestaurtinib_02482_R3,Plate:MR011",0.0449 µM
same,potency estimated from few doses,"compound concentrations:100 nM and 1000 nM (sheet 'Lestaurtinib' of Supplementary Table 1),run:Lestaurtinib_02487_R2,Plate:MR012",0.0478 µM
same,potency estimated from few doses,"compound concentrations:100 nM and 1000 nM (sheet 'Lestaurtinib' of Supplementary Table 1),run:Lestaurtinib_02487_R3,Plate:MR012",0.0595 µM
same,potency estimated from few doses,"compound concentrations:100 nM and 1000 nM (sheet 'Lestaurtinib' of Supplementary Table 1),run:Lestaurtinib_02496_R1,Plate:MR013",0.0442 µM
same,potency estimated from few doses,"compound concentrations:100 nM and 1000 nM (sheet 'Lestaurtinib' of Supplementary Table 1),run:Lestaurtinib_02496_R3,Plate:MR013",0.0402 µM
same,potency estimated from few doses,"compound concentrations:100 nM and 1000 nM (sheet 'Lestaurtinib' of Supplementary Table 1),run:Lestaurtinib_02566_R2,Plate:MR014",0.0489 µM
same,potency estimated from few doses,"compound concentrations:100 nM and 1000 nM (sheet 'Lestaurtinib' of Supplementary Table 1),run:Lestaurtinib_02566_R3,Plate:MR014",0.0626 µM
same,potency estimated from few doses,"compound concentrations:100 nM and 1000 nM (sheet 'Lestaurtinib' of Supplementary Table 1),run:Lestaurtinib_02572_R1,Plate:MR015",0.046 µM
same,potency estimated from few doses,"compound concentrations:100 nM and 1000 nM (sheet 'Lestaurtinib' of Supplementary Table 1),run:Lestaurtinib_02572_R2,Plate:MR015",0.0515 µM
same,potency estimated from few doses,"compound concentrations:100 nM and 1000 nM (sheet 'Lestaurtinib' of Supplementary Table 1),run:Lestaurtinib_02572_R3,Plate:MR015",0.0516 µM
same,potency estimated from few doses,"compound concentrations:100 nM and 1000 nM (sheet 'Lestaurtinib' of Supplementary Table 1),run:Lestaurtinib_02577_R1,Plate:MR016",0.0515 µM
same,potency estimated from few doses,"compound concentrations:100 nM and 1000 nM (sheet 'Lestaurtinib' of Supplementary Table 1),run:Lestaurtinib_02577_R2,Plate:MR016",0.0448 µM
same,potency estimated from few doses,"compound concentrations:100 nM and 1000 nM (sheet 'Lestaurtinib' of Supplementary Table 1),run:Lestaurtinib_02577_R3,Plate:MR016",0.0469 µM
same,potency estimated from few doses,"compound concentrations:100 nM and 1000 nM (sheet 'Lestaurtinib' of Supplementary Table 1),run:Lestaurtinib_02584_R1,Plate:MR017",0.051 µM
same,potency estimated from few doses,"compound concentrations:100 nM and 1000 nM (sheet 'Lestaurtinib' of Supplementary Table 1),run:Lestaurtinib_02584_R2,Plate:MR017",0.0496 µM
same,potency estimated from few doses,"compound concentrations:100 nM and 1000 nM (sheet 'Lestaurtinib' of Supplementary Table 1),run:Lestaurtinib_02584_R3,Plate:MR017",0.0534 µM
same,potency estimated from few doses,"compound concentrations:100 nM and 1000 nM (sheet 'Lestaurtinib' of Supplementary Table 1),run:Lestaurtinib_02601_R2,Plate:MR018",0.0943 µM
same,potency estimated from few doses,"compound concentrations:100 nM and 1000 nM (sheet 'Lestaurtinib' of Supplementary Table 1),run:Lestaurtinib_02601_R3,Plate:MR018",0.0402 µM
same,potency estimated from few doses,"compound concentrations:100 nM and 1000 nM (sheet 'Lestaurtinib' of Supplementary Table 1),run:Lestaurtinib_02606_R1,Plate:MR019",0.0512 µM
same,potency estimated from few doses,"compound concentrations:100 nM and 1000 nM (sheet 'Lestaurtinib' of Supplementary Table 1),run:Lestaurtinib_02606_R2,Plate:MR019",0.0456 µM
same,potency estimated from few doses,"compound concentrations:100 nM and 1000 nM (sheet 'Lestaurtinib' of Supplementary Table 1),run:Lestaurtinib_02624_R1,Plate:MR020",0.0515 µM
same,potency estimated from few doses,"compound concentrations:100 nM and 1000 nM (sheet 'Lestaurtinib' of Supplementary Table 1),run:Lestaurtinib_02624_R2,Plate:MR020",0.0495 µM
same,potency estimated from few doses,"compound concentrations:100 nM and 1000 nM (sheet 'Lestaurtinib' of Supplementary Table 1),run:Lestaurtinib_02624_R3,Plate:MR020",0.0465 µM
same,potency estimated from few doses,"compound concentrations:100 nM and 1000 nM (sheet 'Lestaurtinib' of Supplementary Table 1),run:Lestaurtinib_02724_R1,Plate:MR021",0.0739 µM
same,potency estimated from few doses,"compound concentrations:100 nM and 1000 nM (sheet 'Lestaurtinib' of Supplementary Table 1),run:Lestaurtinib_02724_R2,Plate:MR021",0.0448 µM
same,potency estimated from few doses,"compound concentrations:100 nM and 1000 nM (sheet 'Lestaurtinib' of Supplementary Table 1),run:Lestaurtinib_02724_R3,Plate:MR021",0.0505 µM
same,potency estimated from few doses,"compound concentrations:100 nM and 1000 nM (sheet 'Lestaurtinib' of Supplementary Table 1),run:Lestaurtinib_02741_R1,Plate:MR023",0.0572 µM
same,potency estimated from few doses,"compound concentrations:100 nM and 1000 nM (sheet 'Lestaurtinib' of Supplementary Table 1),run:Lestaurtinib_02741_R2,Plate:MR023",0.0713 µM
same,potency estimated from few doses,"compound concentrations:100 nM and 1000 nM (sheet 'Lestaurtinib' of Supplementary Table 1),run:Lestaurtinib_02741_R3,Plate:MR023",0.0545 µM
